The values below come from PubChem BioAssay (NCI).

Compounds without any hit were thinned out: in the full panel of roughly 83,000, 20% have a hit.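 96-well plates, one dose, 48 hours. Percent growth reported; active if below 10.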 A number with no mark means an inactive call. Calls of active or inactive are those of the source.

Common to all, as to test: NCI-60 one-dose screen, 48 h (100 = growth as untreated, 0 = no growth, -100 = all killed)
Common to all, as to conditions: 10 µM

In experiment [1] the test system is BT-549 breast.
In experiment [2] the test system is MDA-MB-435 melanoma.
Experiment [3] relates to SW-620 colon.
The subject of experiment [4] is MCF7 breast.
For experiment [5], the system named is HCT-116 colon.
Experiment [6] concerns HCC-2998 colon.
Experiment [7] has as its system KM12 colon.

Turning to `O=c1oc2cc(OS(=O)(=O)c3ccccc3)ccc2c2c1CCCCC2`, the growth in experiment [1] is 59.9%; in experiment [2] it was 64.7%; in experiment [3], 44.2%; in experiment [4] it was 49.7%; in experiment [5], 29%; in experiment [6], 59.1%. In addition, the growth in experiment [7] is 41.1%.
`CC(=O)n1c(-c2ccc(Cl)c(Cl)c2)cn(-c2ccc(Cl)cc2)c1=O`: the growth was 0.373% (active) in experiment [1]; 32% in experiment [2]; 38.7% in experiment [3]; 21.9% in experiment [4]; 17.8% in experiment [5]; 21.6% in experiment [6]. In addition, in experiment [7], the growth was 49.8%.
`Cc1cccc(C)c1NC(=O)c1sc2nc3c(cc2c1N)C(=O)CCC3`: the growth in experiment [1] was 90.7%; in experiment [2], 13%; in experiment [3] it was 72.2%; in experiment [4], 54.6%; in experiment [5] it was 90.6%; in experiment [6], 72.5%. The growth in experiment [7] was 56.3%.
As for `CSc1nc(=O)n(Cc2ccc(F)cc2)c(=O)n1Cc1ccc(C)cc1`, the growth in experiment [1] is 103%; in experiment [2] it was 117%; in experiment [3], 115%; in experiment [4] it was 91.1%; in experiment [5], 97.5%; in experiment [6] it was 95.5%. In experiment [7], the growth was 96.4%.
With `O=C(Nc1nc2ccc(F)cc2s1)c1cc(-c2ccc(F)cc2)n2nc(-c3ccccc3)cc2n1`, the growth was 88% in experiment [1]; 62.7% in experiment [2]; 62.4% in experiment [3]; 80.6% in experiment [4]; 79.1% in experiment [5]; 99.8% in experiment [6]. Besides, the growth in experiment [7] is 65.9%.
In the case of `ClCCOCCn1cnc2c(Cl)nc(Cl)nc21`, the growth is 102% in experiment [1]; 80.7% in experiment [2]; 47.6% in experiment [3]; 55.9% in experiment [4]; -13.6% (active) in experiment [5]; -90.2% (active) in experiment [6]. In addition, in experiment [7], the growth is 92.5%.
Take `CN(CCc1ccccn1)c1ccccc1`: the growth is 104% in experiment [1]; 120% in experiment [2]; 111% in experiment [3]; 95.9% in experiment [4]; 101% in experiment [5]; 103% in experiment [6]. Moreover, the growth in experiment [7] was 104%.
For `COc1cc(-c2cc(/C=C/C(=O)c3ccc(F)c(F)c3)[nH]n2)cc(OC)c1OC`, the growth is 94.2% in experiment [1]; 51.7% in experiment [2]; 67.2% in experiment [3]; 48.3% in experiment [4]; 29.3% in experiment [5]; 87.1% in experiment [6]. In addition, in experiment [7], the growth is 41%.
Consider `O=C(CCCCC(=O)Nc1ccc2c(c1)/C(=C/c1ccc[nH]1)C(=O)N2)NO`, for which the growth in experiment [1] was 97.1%; in experiment [2] it was 74.8%; in experiment [3] it was 83.9%; in experiment [4], 61.9%; in experiment [5], 88.3%; in experiment [6], 101%. For the same molecule, the growth in experiment [7] was 78%.
As for `Cn1c(N)c(N=Nc2ccc(S(=O)(=O)Nc3nccs3)cc2)c(=O)n(C)c1=O`, the growth in experiment [1] is 97.9%; in experiment [2] it was 101%; in experiment [3] it was 99%; in experiment [4] it was 101%; in experiment [5], 109%; in experiment [6], 95.9%. The growth in experiment [7] was 104%.
With `O=C(O)c1ccc(Cl)cc1Nc1ccc(F)cc1`, the growth in experiment [1] is 32.5%; in experiment [2], 83.2%; in experiment [3], 94.6%; in experiment [4], 76.7%; in experiment [5], 72.8%; in experiment [6], 81.9%. For the same molecule, in experiment [7], the growth was 74.5%.
With `COc1ccc(-c2nc3ncccn3c2-c2nnc(-c3ccsc3C)o2)cc1`, the growth in experiment [1] was 63.6%; in experiment [2], 94.6%; in experiment [3], 94.6%; in experiment [4], 77.1%; in experiment [5], 88.9%; in experiment [6] it was 102%. The growth in experiment [7] was 98.6%.
Regarding `CCOC(=O)c1ccoc1`, the growth was 98.4% in experiment [1]; 107% in experiment [2]; 100% in experiment [3]; 95.1% in experiment [4]; 97.1% in experiment [5]; 113% in experiment [6]. The growth in experiment [7] was 104%.
For the molecule `COc1ccc(-c2cc(-c3cccc(NS(C)(=O)=O)c3)nc(N)c2C#N)cc1`, the growth was 40.1% in experiment [1]; -55.2% (active) in experiment [2]; 27.4% in experiment [3]; 16.5% in experiment [4]; 17% in experiment [5]; -25.7% (active) in experiment [6]. For the same molecule, the growth in experiment [7] is 17.6%.
For the molecule `Cc1ccc(C(=O)Nc2cccc(F)c2)cc1NC(=O)C1(c2ncnc3[nH]ccc23)CC1`, the growth in experiment [1] was 93.4%; in experiment [2] it was 74%; in experiment [3], 67%; in experiment [4], 87.1%; in experiment [5] it was 44.5%; in experiment [6] it was 60.5%. In experiment [7], the growth was 82.7%.
As for `COc1ccc(/C=C/C(C)=N/OCC(=O)O)cc1`, the growth in experiment [1] was 98.6%; in experiment [2] it was 114%; in experiment [3] it was 107%; in experiment [4], 100%; in experiment [5] it was 96.9%; in experiment [6], 105%. Further, in experiment [7], the growth is 106%.
As to `O=C(CCCCCCC(=O)Nc1cccnc1)NO`, the growth in experiment [1] is 69.5%; in experiment [2], 19.8%; in experiment [3], 35.6%; in experiment [4], 35.3%; in experiment [5] it was 9.09% (active); in experiment [6] it was 40%. Also, in experiment [7], the growth was 6.19% (active).
Take `CCCCCCCCN(CCCCCCCC)CCCCCCCCCN1CCCc2cc(OC)ccc21`: the growth in experiment [1] was 94.9%; in experiment [2], 104%; in experiment [3], 99%; in experiment [4] it was 96%; in experiment [5], 75.7%; in experiment [6], 93.2%. Also, the growth in experiment [7] is 104%.
